Screens: PubChem, National Center for Advancing Translational Sciences (NCATS)
POLH inh = qHTS for Inhibitors of Polymerase Eta | DNA polymerase eta (Homo sapiens), Q9Y253 | recombinant Pol eta, fluorescent DNA replication assay | Potency, µM (highest dose often 114 µM), most hits filed as inhibitors | 390,000 tested, 1.2% active | AID 588591, 2011
Target sequence (Q9Y253 whole entry, looked up): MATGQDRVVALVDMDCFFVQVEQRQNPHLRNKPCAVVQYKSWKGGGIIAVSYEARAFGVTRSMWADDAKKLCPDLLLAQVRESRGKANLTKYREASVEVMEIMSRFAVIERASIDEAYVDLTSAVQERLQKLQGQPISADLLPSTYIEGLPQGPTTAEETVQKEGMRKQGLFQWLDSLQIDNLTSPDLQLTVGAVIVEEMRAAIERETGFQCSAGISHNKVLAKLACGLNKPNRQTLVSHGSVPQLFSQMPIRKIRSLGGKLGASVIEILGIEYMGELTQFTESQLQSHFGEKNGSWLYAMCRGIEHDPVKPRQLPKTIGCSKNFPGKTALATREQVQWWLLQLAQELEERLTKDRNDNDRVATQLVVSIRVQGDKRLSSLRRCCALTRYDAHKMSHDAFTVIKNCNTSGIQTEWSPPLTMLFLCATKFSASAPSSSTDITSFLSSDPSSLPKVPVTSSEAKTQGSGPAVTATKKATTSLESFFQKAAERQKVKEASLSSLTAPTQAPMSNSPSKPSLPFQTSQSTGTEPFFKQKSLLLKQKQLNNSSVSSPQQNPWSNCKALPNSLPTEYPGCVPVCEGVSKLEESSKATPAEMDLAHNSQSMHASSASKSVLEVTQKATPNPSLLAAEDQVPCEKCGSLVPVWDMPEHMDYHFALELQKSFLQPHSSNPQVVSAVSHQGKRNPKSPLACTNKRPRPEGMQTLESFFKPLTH
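Fluorescent replication assay: 50 nM final substrate added after a 15 min room-temperature compound preincubation with 10 nM enzyme. Signal taken at 0 min and again at 10 min.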
POLI inh = qHTS for Inhibitors of Polymerase Iota | DNA polymerase iota (Homo sapiens), Q9UNA4 | Pol iota fluorescent replication assay, 10 min | Potency, µM (titrated, usually from 115 µM), actives largely listed as inhibitors | 390,000 tested, 1% active
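Fluorescent replication assay read twice, at 0 min and 10 min after adding 50 nM (final) substrate. Enzyme (10 nM) and compounds were first incubated 15 min at room temperature; enzyme-free buffer wells were negative controls.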
PI5P4Ka inh = qHTS for Inhibitors of phosphatidylinositol 5-phosphate 4-kinase (PI5P4K). PI5P4Kalpha enzyme, ADP-Glo luminescence, 60 min; active compounds read low. 330,000 tested, 1.2% active. Phosphatidylinositol 5-phosphate 4-kinase type-2 alpha (Homo sapiens), P48426. max response, %; active = max response of -50% or lower; inconclusive = between -30% and -50%; inactive = -30% or higher; note: value at the top dose of about 77 µM
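ADP-Glo luminescence end-point read after a 60 min room-temperature kinase reaction of PI5P4Kalpha plus substrate, initiated with ATP at 5 microM final. Buffer: 0.038 M HEPES pH 7.4, EGTA, 0.1% CHAPS, 5% DMSO.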
WRN helicase inh = qHTS for Inhibitors of WRN Helicase | Bifunctional 3'-5' exonuclease/ATP-dependent helicase WRN (Homo sapiens), Q14191 | WRN helicase unwinding, fluorescent forked duplex, kinetic | Potency, µM (highest dose often 114 µM), actives largely listed as inhibitors | 360,000 tested, 0.46% active; note: nearly all actives have a fitted effect of over 55% in size
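WRN at 20 nM final preincubated with compound 15 min at room temperature; reaction started with 100 nM fluorophore/quencher forked duplex oligonucleotide and 2 mM ATP final. Unwinding followed kinetically by red fluorescence (ex 525, em 598 nm).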
Pol beta inh = qHTS Assay for Inhibitors of DNA Polymerase Beta; Pol beta primer extension/strand displacement, fluorescence kinetic; Potency, µM (highest dose often 114 µM), actives largely listed as inhibitors; 340,000 tested, 1.3% active; AID 485314, 2010
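Reaction started by 50 nM substrate onto compound-treated Pol beta (10 nM, 15 min preincubation, room temperature); plates read at 0 min and 10 min. Normalized concentration-effect data fitted by four-parameter Hill equation.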
Pol kappa inh = qHTS for Inhibitors of Polymerase Kappa. DNA polymerase kappa (Homo sapiens), Q9UBT6. AID 588579, 2011. Potency, µM (titrated, usually from 107 µM), actives largely listed as inhibitors. 400,000 tested, 0.53% active. purified Pol kappa, fluorescent DNA synthesis assay, 10 min
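10 nM Pol kappa was preincubated with compounds for 15 min at room temperature. Reaction started with 50 nM (final) substrate. Fluorescence read kinetically at 0 and 10 min.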
Numbers stand for hits; 0 = inactive; ? = inconclusive; - = no result shown; [ ] = another dose, or the depositor's remark. Hits are enriched below; roughly 2.8% of the tested compounds scored in any of these assays. Unless noted, calls come from the whole dose curve; as a rule, active = well fitted curve in the direction sought with a large enough effect; inconclusive = small, poorly fitted or top-dose-only effect, or another doubt; inactive = no such curve, though single readings can be large; an effect the other way counts as inactive or inconclusive.

SMILES	POLH inh	POLI inh	PI5P4Ka inh	WRN helicase inh	Pol beta inh	Pol kappa inh
COc1ccc(C(=O)NCc2cn3ccc(C)cc3n2)cc1	0	0	-	-	0	0
CS(=O)(=O)c1ccc(Cl)c(C(=O)Nc2ccc3nc(N4CCOCC4)sc3c2)c1	0	0	0	0	-	0
O=C(/C=C\c1ccc2c(c1)OCO2)NC1CC(=O)N(c2cccc(F)c2)C1 (stereo unspecified)	0	0	-	-	0	0
Cc1ccc2c(c1)N(CC(=O)N1CCOCC1)C(=O)C(C)O2 (stereo unspecified)	0	0	0	0	0	0
O=C(O)c1c(-n2cccc2)sc2c1CCCC2	0	0	0	0	0	0
CCOc1ccccc1CN1CCc2nc(N3CCN(c4ccccc4F)CC3)ncc2C1	0	0	-	-	0	0
Cc1ccc(S(=O)(=O)N2[C@@H](c3ccc(Cl)cc3)C(C(=O)O)=CC[C@H]2c2ccc(Cl)c(Cl)c2)cc1	89µM	?	0	0[11.6 µM]	-	0
Cc1ccc(-c2nc(N)s[n+]2-c2ccccc2)cc1	0	0	-80.0	0	0	0
O=C(N/N=C/c1ccc2c(c1)OCO2)c1cccs1	0	0	0	0	0	0
COc1cc(-c2cnc3c(NC=O)cc(-c4cccc(C(=O)NCCN(C)C)c4)cn23)cc(OC)c1OC	-	-	0	20µM	-	-
Cc1ccccc1CNC(=O)CCS(=O)(=O)c1cc2c3c(c1)CCN3C(=O)CC2	?	?	-	-	0	0
CCOc1cccc(/C=N/NC(=S)Nc2ccccc2[N+](=O)[O-])c1O	0	0	0	0	0	0
Cn1c(=O)c2ccccc2n(Cc2cccc(F)c2)c1=O	0	0	0	0	0	0
O=C(Cn1cc(SCc2ccc(Cl)cc2)c2ccccc21)N1CCCC1	0	0	-	-	0	0
CC(C)C(NC(=O)/C(=C/c1ccco1)NC(=O)c1ccc(Br)o1)C(=O)O (stereo unspecified)	20µM	?	0	0	39.8µM	?
COc1ccc(Cl)cc1NC(=O)C1Cc2ccccc2CN1S(C)(=O)=O (stereo unspecified)	?	56µM	?	0[11.6 µM]	?	0
COc1cc(/C=C2\SC(=S)N(NC(=O)c3ccc(O)cc3)C2=O)ccc1O	?	50µM	0	28µM	13µM	?
Nc1[nH]n(-c2ccccc2)c(=O)c1N=Nc1ccccc1[N+](=O)[O-]	0	?	-	0	0	0
C#CCOCCOCCOCCNc1nc(N2CCN(C(=O)CCCCCCCCCCNC(=O)Cn3cc(CCCCCN)nn3)CC2)nc(N2CCN(C(=O)CCCCCCCCCCNC(=O)Cn3cc(CCCCCN)nn3)CC2)n1	0	?	-64	79µM	-	0
OCCCNC(=S)Nc1ccc2nccnc2c1	0	14µM	0	0	0	0
CCOc1ccc(CCNC(=O)c2cc3c(s2)-c2ccccc2OC3)cc1OCC	0	?	-	-	32µM	0
Cc1cc(C)cc(C(N)=Nc2cccc(C#N)c2)c1	0	0	0	0	0	0
COc1ccc(/C=N/N2C(C)CCCC2C)cc1O (stereo unspecified)	0	0	0	0	0	0
C=C(CO)C1Cc2cc(C(C)=O)ccc2O1 (stereo unspecified)	20µM	?	0	0	?	?
COc1ccc(C2C=C(c3ccc(Cl)cc3)Nc3nc(-c4ccc(Cl)cc4)nn32)cc1 (stereo unspecified)	0	0	-	-	0	0
SMILES	POLH inh	POLI inh	PI5P4Ka inh	WRN helicase inh	Pol beta inh	Pol kappa inh
Cc1ccc(Cl)cc1NC(=S)NN	0	0	0	0	0	0
Cc1cccc(CSc2nc3c(sc4ccccc43)c(=O)n2CCC(=O)NC(C)C)c1	0	0	-	-	25µM	0
COc1ccc(NC(=O)Cn2nc(C)c3c(C)n(-c4ccccc4)nc3c2=O)cc1OC	?	?	-	-	50.1µM	0
CC(C)OC(=O)c1ccc(N2C(=O)C3CC=CCC3C2=O)cc1 (stereo unspecified)	0	0	0	0	0	0
CC(NS(=O)(=O)c1ccccc1)C(=O)NCc1ccco1 (stereo unspecified)	?	39.8µM	-	0[11.6 µM]	?	?
Cn1cccc1-c1nc2ccc(NC(=O)c3ccco3)cc2[nH]1	0	0	0	0	0	0
CC(O)CNc1nc(Cl)c(C#N)s1 (stereo unspecified)	0	0	0	0	0	0
CCN(CC)C(=O)C(=O)N/N=C/c1ccc(Br)cc1	0	0	0	0	0	0
C[N+]1(C)CCC(=C2c3ccccc3CC(=O)c3sccc32)CC1	0	15.8µM	-	0[11.6 µM]	7.94µM	0
CCCCCCCCCC(=O)O	0	0	0	0	-	0
Cc1nnc(N/N=C/c2ccc(-c3ccccc3F)o2)n1N	0	3.5µM	0	0[11.6 µM]	?	0
O=c1[nH][nH]c2c1[C@H](CCc1cccc(Cl)c1)O[C@H](CCc1ccccc1)C2	-	-	0	0	-	-
COc1ccc(-c2cnc3c(NC(C)=O)cc(-c4cccc(C(=O)NCCN(C)C)c4)cn23)cc1OC	-	-	0	25.1µM	-	-
Clc1nssc1=Nc1nncs1	0	?	-55.3	0	-	0
CN(C)c1ccc(/C=C2\C(=N)N3N=C(CC(=O)N4CCCC4)SC3=NC2=O)cc1Br	0	79µM	0	0	0	?
CC(=O)Nc1ccc(NC2=C(Cl)C(=O)c3ccccc3C2=O)cc1	0	0	0	0[11.6 µM]	0	0
COC(=O)/C(=C/Nc1ccccc1)[N+](=O)[O-]	0	0	-	0	0	0
COc1ccccc1N1CCN(C/C(O)=C(\C#N)c2nc(-c3ccccc3)cs2)CC1	0	0	-	0	?	0
O=c1cc(-c2ccc(Cl)cc2)[nH][nH]1	0	1.6µM	-	0	0	0
Cc1ccccc1-n1ncc2c1CC(C)(C)CC2NC(=O)CCCN1CCCC1=O (stereo unspecified)	0	0	0	0	0	0
CCOC(=O)c1cc(-c2cc3ccccc3o2)nc2c1c(=O)[nH]c(=O)n2CCOC	?	0	0	0	0	0
